From the supplement of paper PMC10849652
Of roughly 7,900 targets only a part is listed; those with a hit were picked by preference. About 0.6% of all pairs of compound and target were hits. Unmarked numbers belong to inactive results.

Key:
Experiment in all cases: log2 fold change, soluble protein after heating vs DMSO (PISA); higher = thermal stabilisation; K562 cells, 10 uM, 30 min; active = over 0.2 and 3.5 SD of the protein, either way, in both replicates (recomputed)
[1] = compound: CS(=O)(=O)c1ccc(-c2cnc(N)c(C(=O)Nc3ccccc3)n2)cc1
Outline: (§1)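 Quantification of soluble protein used TMTpro 16plex LC-MS/MS, with channel sums equalised. Samples were the supernatant after 21,000xg for 90 min of pooled aliquots from K562 cells (2×10^6 cells/mL) treated with 10 μM compound for 30 min, heated for 3 min over 48°C-58°C, and extracted in PBS with 0.5% NP-40 at 4°C. Values, from duplicates, describe thermal stability against control samples on a log2 fold-change scale.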

crizotinib = compound: C[C@@H](Oc1cc(-c2cnn(C3CCNCC3)c2)cnc1N)c1c(Cl)ccc(F)c1Cl [crizotinib]
Outline: as §1

[2] = compound: C[C@@H]1COCCN1C2=NC(=NC(=C2)C3(CC3)S(=O)(=O)C)C4=C5C=CNC5=CC=C4
Outline: as §1

[3] = compound: C[C@H](C1=CC=C(C=C1)C(=O)NC2=C3C=CNC3=NC=C2)N
Outline: as §1

duvelisib = compound: C[C@H](Nc1ncnc2nc[nH]c12)c1cc2cccc(Cl)c2c(=O)n1-c1ccccc1 [duvelisib]
Outline: as §1

gandotinib = compound: Cc1cc(Nc2cc(CN3CCOCC3)c3nc(C)c(Cc4ccc(Cl)cc4F)n3n2)n[nH]1 [gandotinib]
Outline: as §1

tozasertib = compound: Cc1cc(Nc2cc(N3CCN(C)CC3)nc(Sc3ccc(NC(=O)C4CC4)cc3)n2)n[nH]1 [tozasertib]
Outline: as §1

[4] = compound: Cc1cc(SCc2sc(-c3ccc(C(F)(F)F)cc3)nc2C)ccc1OCC(=O)O
Outline: as §1

doramapimod = compound: Cc1ccc(-n2nc(C(C)(C)C)cc2NC(=O)Nc2ccc(OCCN3CCOCC3)c3ccccc23)cc1 [doramapimod]
Outline: as §1

ispinesib = compound: Cc1ccc(C(=O)N(CCCN)[C@@H](c2nc3cc(Cl)ccc3c(=O)n2Cc2ccccc2)C(C)C)cc1 [ispinesib]
Outline: as §1

Sequence of UniProt Q7Z3K3 (Q7Z3K3 whole entry, looked up): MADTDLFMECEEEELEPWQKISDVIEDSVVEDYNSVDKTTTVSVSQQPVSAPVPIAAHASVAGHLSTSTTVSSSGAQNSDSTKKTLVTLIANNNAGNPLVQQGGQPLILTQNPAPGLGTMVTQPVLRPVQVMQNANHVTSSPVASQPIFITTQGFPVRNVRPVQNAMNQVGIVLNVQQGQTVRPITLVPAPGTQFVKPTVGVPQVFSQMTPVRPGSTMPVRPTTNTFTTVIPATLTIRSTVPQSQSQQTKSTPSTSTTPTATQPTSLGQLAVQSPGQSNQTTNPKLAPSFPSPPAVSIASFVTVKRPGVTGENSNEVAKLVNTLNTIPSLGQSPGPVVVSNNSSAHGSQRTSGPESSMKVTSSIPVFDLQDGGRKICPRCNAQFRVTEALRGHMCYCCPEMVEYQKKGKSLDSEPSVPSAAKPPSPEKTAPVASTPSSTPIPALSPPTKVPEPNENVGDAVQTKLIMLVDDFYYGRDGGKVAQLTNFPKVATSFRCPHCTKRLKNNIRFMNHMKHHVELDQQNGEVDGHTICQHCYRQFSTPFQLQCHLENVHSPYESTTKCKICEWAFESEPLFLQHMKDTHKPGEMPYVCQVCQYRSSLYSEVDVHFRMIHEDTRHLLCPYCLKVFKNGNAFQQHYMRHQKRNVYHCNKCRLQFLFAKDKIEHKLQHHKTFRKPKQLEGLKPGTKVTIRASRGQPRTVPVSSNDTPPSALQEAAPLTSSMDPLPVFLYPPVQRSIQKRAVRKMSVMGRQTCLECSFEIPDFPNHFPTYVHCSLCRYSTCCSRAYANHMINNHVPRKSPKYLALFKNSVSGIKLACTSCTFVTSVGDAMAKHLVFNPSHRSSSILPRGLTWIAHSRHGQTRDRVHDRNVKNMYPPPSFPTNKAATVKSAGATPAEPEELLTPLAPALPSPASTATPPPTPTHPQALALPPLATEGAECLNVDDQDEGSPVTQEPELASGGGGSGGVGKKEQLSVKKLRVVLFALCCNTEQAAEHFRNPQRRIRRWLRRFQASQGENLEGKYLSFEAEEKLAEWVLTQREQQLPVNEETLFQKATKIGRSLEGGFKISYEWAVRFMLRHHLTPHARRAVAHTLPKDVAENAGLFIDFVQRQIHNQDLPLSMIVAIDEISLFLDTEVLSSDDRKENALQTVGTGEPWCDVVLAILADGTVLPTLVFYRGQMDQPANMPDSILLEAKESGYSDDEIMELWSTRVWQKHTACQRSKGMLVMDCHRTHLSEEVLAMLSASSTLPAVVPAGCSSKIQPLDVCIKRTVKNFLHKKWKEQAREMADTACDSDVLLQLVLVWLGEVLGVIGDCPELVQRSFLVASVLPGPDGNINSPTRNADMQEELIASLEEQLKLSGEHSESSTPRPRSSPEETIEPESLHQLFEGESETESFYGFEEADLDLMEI
Sequence of UniProt P49643 (P49643 whole entry, looked up): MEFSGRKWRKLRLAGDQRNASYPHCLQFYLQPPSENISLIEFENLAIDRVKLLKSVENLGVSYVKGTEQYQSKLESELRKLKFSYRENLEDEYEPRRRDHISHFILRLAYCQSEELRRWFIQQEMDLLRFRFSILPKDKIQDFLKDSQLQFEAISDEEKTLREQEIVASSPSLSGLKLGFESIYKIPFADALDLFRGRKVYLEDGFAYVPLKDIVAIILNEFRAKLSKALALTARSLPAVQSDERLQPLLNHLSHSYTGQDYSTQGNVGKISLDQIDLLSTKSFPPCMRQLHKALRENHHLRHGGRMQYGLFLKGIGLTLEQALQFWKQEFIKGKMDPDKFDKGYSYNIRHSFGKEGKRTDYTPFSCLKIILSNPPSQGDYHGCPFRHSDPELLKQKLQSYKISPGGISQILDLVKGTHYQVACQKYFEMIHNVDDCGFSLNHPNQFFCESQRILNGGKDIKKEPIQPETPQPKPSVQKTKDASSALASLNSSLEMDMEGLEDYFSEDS
Sequence of UniProt P42338 (P42338 whole entry, looked up): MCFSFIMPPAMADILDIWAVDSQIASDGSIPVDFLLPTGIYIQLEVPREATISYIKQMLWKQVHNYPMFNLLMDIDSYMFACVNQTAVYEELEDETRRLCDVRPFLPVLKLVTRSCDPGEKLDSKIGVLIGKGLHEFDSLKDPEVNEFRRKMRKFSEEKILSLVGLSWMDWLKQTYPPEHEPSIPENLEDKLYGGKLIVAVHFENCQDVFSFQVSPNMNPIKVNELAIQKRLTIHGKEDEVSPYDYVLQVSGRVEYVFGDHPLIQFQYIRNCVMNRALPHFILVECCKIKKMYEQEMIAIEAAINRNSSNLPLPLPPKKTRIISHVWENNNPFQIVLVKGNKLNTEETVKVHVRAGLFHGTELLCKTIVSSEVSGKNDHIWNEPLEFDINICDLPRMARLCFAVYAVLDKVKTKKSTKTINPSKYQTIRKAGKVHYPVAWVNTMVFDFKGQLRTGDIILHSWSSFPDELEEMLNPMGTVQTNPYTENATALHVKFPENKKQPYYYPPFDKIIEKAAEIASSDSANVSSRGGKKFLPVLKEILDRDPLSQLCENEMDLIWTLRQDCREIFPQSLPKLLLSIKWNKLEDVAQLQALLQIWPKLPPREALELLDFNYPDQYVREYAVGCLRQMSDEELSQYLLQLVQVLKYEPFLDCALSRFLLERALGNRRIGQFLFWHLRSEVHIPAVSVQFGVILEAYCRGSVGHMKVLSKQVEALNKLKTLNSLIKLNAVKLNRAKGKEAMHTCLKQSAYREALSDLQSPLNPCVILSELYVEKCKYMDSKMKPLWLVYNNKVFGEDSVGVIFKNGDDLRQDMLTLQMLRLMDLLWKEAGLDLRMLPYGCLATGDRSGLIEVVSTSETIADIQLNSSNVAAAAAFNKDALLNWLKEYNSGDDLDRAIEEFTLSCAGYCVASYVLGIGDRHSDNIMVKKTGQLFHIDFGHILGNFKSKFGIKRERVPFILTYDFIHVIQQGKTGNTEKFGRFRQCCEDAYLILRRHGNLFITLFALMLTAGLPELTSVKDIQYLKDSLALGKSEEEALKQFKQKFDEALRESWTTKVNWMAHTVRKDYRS
Sequence of UniProt Q16822 (Q16822 whole entry, looked up): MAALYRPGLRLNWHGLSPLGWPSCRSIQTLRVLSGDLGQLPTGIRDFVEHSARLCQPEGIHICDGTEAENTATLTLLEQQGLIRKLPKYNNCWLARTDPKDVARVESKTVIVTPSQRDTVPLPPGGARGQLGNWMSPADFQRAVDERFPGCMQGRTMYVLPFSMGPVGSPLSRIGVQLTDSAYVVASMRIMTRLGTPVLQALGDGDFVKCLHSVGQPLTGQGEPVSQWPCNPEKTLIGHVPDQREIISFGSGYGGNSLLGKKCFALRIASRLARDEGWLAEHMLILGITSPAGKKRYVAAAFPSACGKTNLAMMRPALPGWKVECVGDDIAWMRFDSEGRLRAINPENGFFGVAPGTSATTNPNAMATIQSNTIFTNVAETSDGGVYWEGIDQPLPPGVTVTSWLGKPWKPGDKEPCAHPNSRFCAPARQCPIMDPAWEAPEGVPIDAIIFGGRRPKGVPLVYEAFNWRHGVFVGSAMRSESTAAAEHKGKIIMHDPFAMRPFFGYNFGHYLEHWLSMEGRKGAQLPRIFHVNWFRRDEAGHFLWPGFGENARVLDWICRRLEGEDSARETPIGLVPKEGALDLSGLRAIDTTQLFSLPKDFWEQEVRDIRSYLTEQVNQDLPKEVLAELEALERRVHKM
Sequence of UniProt Q9UHX1 (Q9UHX1 whole entry, looked up): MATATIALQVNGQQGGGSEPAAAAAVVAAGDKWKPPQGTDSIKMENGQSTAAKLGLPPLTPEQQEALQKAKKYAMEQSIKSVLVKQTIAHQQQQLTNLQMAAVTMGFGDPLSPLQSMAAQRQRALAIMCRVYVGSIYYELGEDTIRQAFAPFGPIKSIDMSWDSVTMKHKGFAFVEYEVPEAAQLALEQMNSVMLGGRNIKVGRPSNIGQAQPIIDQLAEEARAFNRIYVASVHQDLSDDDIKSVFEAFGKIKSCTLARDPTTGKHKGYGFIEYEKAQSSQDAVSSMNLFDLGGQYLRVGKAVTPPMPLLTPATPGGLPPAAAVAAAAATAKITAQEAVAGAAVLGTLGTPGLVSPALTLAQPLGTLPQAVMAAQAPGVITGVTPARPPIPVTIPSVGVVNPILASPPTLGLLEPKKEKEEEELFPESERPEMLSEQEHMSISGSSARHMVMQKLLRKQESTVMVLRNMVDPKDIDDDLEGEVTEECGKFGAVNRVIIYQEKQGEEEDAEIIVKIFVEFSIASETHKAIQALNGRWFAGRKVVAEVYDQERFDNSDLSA
Sequence of UniProt O60256 (O60256 whole entry, looked up): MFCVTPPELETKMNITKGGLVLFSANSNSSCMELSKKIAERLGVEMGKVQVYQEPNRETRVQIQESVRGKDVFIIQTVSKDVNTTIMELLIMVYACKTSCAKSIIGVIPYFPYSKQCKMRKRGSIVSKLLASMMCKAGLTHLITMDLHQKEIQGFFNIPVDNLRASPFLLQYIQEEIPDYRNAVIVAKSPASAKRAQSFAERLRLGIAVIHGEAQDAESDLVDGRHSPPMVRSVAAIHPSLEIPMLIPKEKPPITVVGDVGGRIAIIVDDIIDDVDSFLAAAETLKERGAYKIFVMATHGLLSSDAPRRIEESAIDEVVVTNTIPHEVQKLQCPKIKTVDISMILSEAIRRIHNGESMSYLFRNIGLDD
Sequence of UniProt Q15004 (Q15004 whole entry, looked up): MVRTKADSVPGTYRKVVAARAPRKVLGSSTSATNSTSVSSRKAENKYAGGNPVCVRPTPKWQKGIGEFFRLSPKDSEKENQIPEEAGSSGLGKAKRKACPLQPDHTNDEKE
Sequence of UniProt P0CAP2 (P0CAP2 whole entry, looked up): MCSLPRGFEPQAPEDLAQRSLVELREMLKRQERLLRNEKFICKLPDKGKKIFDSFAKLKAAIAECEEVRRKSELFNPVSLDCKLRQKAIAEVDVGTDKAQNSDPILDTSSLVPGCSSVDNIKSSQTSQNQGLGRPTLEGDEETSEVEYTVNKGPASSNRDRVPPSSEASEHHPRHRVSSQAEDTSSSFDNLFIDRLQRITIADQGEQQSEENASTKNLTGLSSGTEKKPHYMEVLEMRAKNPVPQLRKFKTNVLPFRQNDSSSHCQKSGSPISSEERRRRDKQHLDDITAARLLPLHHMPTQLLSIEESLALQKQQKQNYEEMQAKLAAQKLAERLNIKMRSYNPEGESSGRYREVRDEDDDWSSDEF

Target | log2 fold change [1] | log2 fold change (crizotinib) | log2 fold change [2] | log2 fold change [3] | log2 fold change (duvelisib) | log2 fold change (gandotinib) | log2 fold change (tozasertib) | log2 fold change [4] | log2 fold change (doramapimod) | log2 fold change (ispinesib)
PTPN12 (UniProt Q05209) | 0.031 | -0.018 | -0.04 | 0.069 | -0.022 | -0.088 | 0.089 | 0.053 | -0.004 | -0.011
PTTG1IP (UniProt P53801) | 0.043 | 0.1 | 0.102 | -0.044 | 0.118 | 0.094 | 0.107 | -0.075 | -0.106 | –
PARP16 isoform 3 (UniProt Q8N5Y8) | -0.008 | 0.076 | -0.021 | 0.079 | 0.048 | 0.081 | -0.007 | -0.081 | 0.072 | –
PRKCB isoform 2 (UniProt P05771) | 0.019 | -0.039 | 0.039 | -0.063 | 0.035 | -0.079 | 0.018 | 0.032 | -0.01 | -0.017
PSMB4 (UniProt P28070) | 0.014 | 0.03 | -0.09 | 0.064 | -0.04 | 0.08 | -0.002 | -0.018 | 0.021 | 0.015
PIGT (UniProt Q969N2) | 0.033 | 0.023 | -0.017 | 0.005 | -0.045 | -0.029 | 0.029 | 0.047 | 0.036 | 0
PIP4P2 (UniProt Q8N4L2) | -0.057 | -0.3 (active) | 0.013 | -0.058 | 0.068 | 0.017 | -0.041 | 0.013 | -0.032 | -0.569 (active)
PDS5B (UniProt Q9NTI5) | 0.03 | -0.229 | 0.222 | 0.041 | 0.004 | -0.149 | -0.604 (active) | 0.208 | -0.074 | -0.225
PCLAF (UniProt Q15004) | -0.175 | 0.027 | -0.19 | 0.052 | -0.022 | -0.07 | -0.03 | -0.097 | 0.022 | 0.079
PRIM2 (UniProt P49643) | 0.078 | -0.063 | 0.154 | 0.066 | -0.038 | 0.07 | 0.059 | 0.145 | -0.06 | -0.061
PIR (UniProt O00625) | 0.004 | 0.042 | 0.019 | -0.085 | 0.013 | 0.048 | 0.027 | 0.057 | 0.095 | 0.045
PCGF2 (UniProt P35227) | 0.041 | 0.01 | 0.075 | 0.087 | 0.124 | 0.121 | 0.015 | 0.15 | -0.089 | 0.021
PCBP2 isoform 3 (UniProt Q15366) | -0.036 | -0.018 | 0.06 | -0.031 | -0.006 | -0.065 | 0.056 | 0.072 | -0.008 | 0.005
POLR2B (UniProt P30876) | 0.041 | 0.032 | 0.023 | 0.18 | 0.025 | 0.26 (active) | -0.014 | 0.03 | -0.014 | -0.048
PTGES3 (UniProt Q15185) | 0.047 | 0.066 | 0.068 | -0.101 | 0.03 | -0.049 | 0.063 | 0.086 | -0.118 | 0.015
PRPSAP2 (UniProt O60256) | 0 | 0.01 | 0.112 | -0.016 | -0.013 | 0.114 | 0.038 | 0.023 | -0.007 | 0.012
PHKA2 (UniProt P46019) | -0.247 | -0.076 | 0.051 | -0.108 | 0.022 | -0.083 | -0.052 | 0.071 | 0.053 | -0.013
PMM1 (UniProt Q92871) | 0.051 | 0.008 | 0.032 | 0.019 | 0.07 | -0.075 | -0.114 | -0.011 | 0.027 | 0.026
PCK2 (UniProt Q16822) | 0.009 | 0.17 | 0.01 | -0.098 | 0.064 | 0 | 0 | -0.012 | 0 | 0.076
POGZ (UniProt Q7Z3K3) | 0.044 | -0.019 | 0.242 | 0.01 | -0.115 | 0.143 | 0.153 | 0.142 | 0.053 | -0.221
PPP2R5C isoform 4 (UniProt Q13362) | 0.031 | -0.021 | -0.177 | 0.029 | 0.066 | -0.011 | -0.055 | -0.01 | -0.06 | -0.036
PTTG1 (UniProt O95997) | -0.093 | -0.012 | -0.085 | -0.044 | 0.068 | -0.108 | -0.015 | 0.021 | 0.076 | -0.034
PTMA (UniProt P06454) | -0.041 | -0.302 | -0.155 | -0.034 | 0.006 | 0.059 | 0.154 | -0.042 | 0.072 | 0.199
PCID2 (UniProt Q5JVF3) | 0.157 | -0.171 | -0.138 | 0.246 | -0.02 | -0.149 | -0.028 | 0.058 | -0.005 | -0.096
PUF60 (UniProt Q9UHX1) | -0.012 | 0.031 | 0.025 | -0.199 | 0.01 | -0.09 | 0.081 | 0.056 | -0.041 | 0.039
PIK3CB (UniProt P42338) | 0.043 | -0.077 | 0.064 | 0.034 | 0.318 (active) | -0.041 | -0.075 | 0.06 | 0 | -0.057
POLR2M (UniProt P0CAP2) | 0.028 | 0.074 | 0.097 | 0.044 | 0.164 | 0.141 | -0.052 | 0.012 | 0.013 | -0.055
PRKAR2A (UniProt P13861) | 0.046 | -0.038 | 0.089 | -0.159 | 0.069 | -0.02 | 0.04 | 0.023 | 0.03 | -0.056
PMM2 (UniProt O15305) | 0.006 | 0.08 | 0.013 | 0.012 | 0.056 | -0.045 | -0.017 | -0.031 | -0.015 | 0.009
PSMD11 (UniProt O00231) | 0.036 | -0.024 | -0.035 | 0.074 | -0.04 | 0.046 | 0.08 | 0.07 | 0.013 | 0.045
